Measurements from the supplement of paper PMC8975748.
± gives the standard deviation of the averaged measurements.

Columns and labels:
[1] = system: Saccharomyces cerevisiae BY4741 SeMeCo community; assay: mean cell size (pixel area) (pixels); higher = larger cells; conditions: 10 µM; 24 h; SM minimal medium
Summary of the method: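 A Saccharomyces cerevisiae BY4741 community carrying four plasmids, each with a fluorescent marker and each complementing one auxotrophy, was exposed for 24 h to drug at a final 10 µM in SM medium in acoustically predosed 384-well plates. The overnight preculture (OD600 = 1.0) was diluted to OD600 = 0.3 before 70 µl was added per well. Cells were then fixed with paraformaldehyde, imaged by automated confocal microscopy and analysed in Harmony to derive mean cell pixel area per well, averaged over 3 replicates. Same SeMeCo high-content imaging drug screen: Selleck FDA-approved drugs at 10 µM, 24 h in SM medium, 384-well plates, 3 replicates.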

[2] = system: Saccharomyces cerevisiae BY4741 SeMeCo community; assay: z-score of subpopulation abundance vs DMSO median, subpopulation auxotrophic for U; higher = larger share of this subpopulation than in DMSO controls; conditions: 10 µM; 24 h; SM minimal medium; subpopulation (auxotrophy): U
Summary of the method: (§1)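 Scoring was based on each subpopulation's abundance, expressed as a z-score against the vehicle-well median. A Saccharomyces cerevisiae BY4741 community with four plasmids, each restoring one auxotrophy and encoding a distinct fluorescent protein, was pre-grown overnight to OD600 1.0, diluted to 0.3, and added at 70 µl to 384-well plates acoustically predosed with library drugs (10 µM final). It then grew 24 h in minimal SM medium before paraformaldehyde fixation and automated confocal microscopy, with single-auxotroph fluorescent strains setting thresholds and autofluorescence correction.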

[3] = system: Saccharomyces cerevisiae BY4741 SeMeCo community; assay: z-score of subpopulation abundance vs DMSO median, subpopulation auxotrophic for H; higher = larger share of this subpopulation than in DMSO controls; conditions: 10 µM; 24 h; SM minimal medium; subpopulation (auxotrophy): H
Summary of the method: as §1

[4] = system: Saccharomyces cerevisiae BY4741 SeMeCo community; assay: z-score of subpopulation abundance vs DMSO median, subpopulation auxotrophic for LU; higher = larger share of this subpopulation than in DMSO controls; conditions: 10 µM; 24 h; SM minimal medium; subpopulation (auxotrophy): LU
Summary of the method: as §1

[5] = system: Saccharomyces cerevisiae BY4741 SeMeCo community; assay: z-score of subpopulation abundance vs DMSO median, subpopulation auxotrophic for LM; higher = larger share of this subpopulation than in DMSO controls; conditions: 10 µM; 24 h; SM minimal medium; subpopulation (auxotrophy): LM
Summary of the method: as §1

[6] = system: Saccharomyces cerevisiae BY4741 SeMeCo community; assay: z-score of subpopulation abundance vs DMSO median, subpopulation auxotrophic for HM; higher = larger share of this subpopulation than in DMSO controls; conditions: 10 µM; 24 h; SM minimal medium; subpopulation (auxotrophy): HM
Summary of the method: as §1

[7] = system: Saccharomyces cerevisiae BY4741 SeMeCo community; assay: z-score of subpopulation abundance vs DMSO median, subpopulation auxotrophic for HU; higher = larger share of this subpopulation than in DMSO controls; conditions: 10 µM; 24 h; SM minimal medium; subpopulation (auxotrophy): HU
Summary of the method: as §1

[8] = system: Saccharomyces cerevisiae BY4741 SeMeCo community; assay: z-score of subpopulation abundance vs DMSO median, subpopulation auxotrophic for HL; higher = larger share of this subpopulation than in DMSO controls; conditions: 10 µM; 24 h; SM minimal medium; subpopulation (auxotrophy): HL
Summary of the method: as §1

[9] = system: Saccharomyces cerevisiae BY4741 SeMeCo community; assay: z-score of subpopulation abundance vs DMSO median, subpopulation auxotrophic for HLM; higher = larger share of this subpopulation than in DMSO controls; conditions: 10 µM; 24 h; SM minimal medium; subpopulation (auxotrophy): HLM
Summary of the method: as §1

[10] = system: Saccharomyces cerevisiae BY4741 SeMeCo community; assay: z-score of subpopulation abundance vs DMSO median, subpopulation auxotrophic for HUM; higher = larger share of this subpopulation than in DMSO controls; conditions: 10 µM; 24 h; SM minimal medium; subpopulation (auxotrophy): HUM
Summary of the method: as §1

[11] = system: Saccharomyces cerevisiae BY4741 SeMeCo community; assay: z-score of subpopulation abundance vs DMSO median, subpopulation auxotrophic for LUM; higher = larger share of this subpopulation than in DMSO controls; conditions: 10 µM; 24 h; SM minimal medium; subpopulation (auxotrophy): LUM
Summary of the method: as §1

[12] = system: Saccharomyces cerevisiae BY4741 SeMeCo community; assay: z-score of subpopulation abundance vs DMSO median, subpopulation auxotrophic for HLUM; higher = larger share of this subpopulation than in DMSO controls; conditions: 10 µM; 24 h; SM minimal medium; subpopulation (auxotrophy): HLUM
Summary of the method: as §1

[13] = system: Saccharomyces cerevisiae BY4741 SeMeCo community; assay: z-score of prototroph abundance vs DMSO median; higher = larger share of this subpopulation than in DMSO controls; conditions: 10 µM; 24 h; SM minimal medium; subpopulation (auxotrophy): Prototroph
Summary of the method: as §1

[14] = system: Saccharomyces cerevisiae BY4741 SeMeCo community; assay: z-score of subpopulation abundance vs DMSO median, subpopulation auxotrophic for L; higher = larger share of this subpopulation than in DMSO controls; conditions: 10 µM; 24 h; SM minimal medium; subpopulation (auxotrophy): L
Summary of the method: as §1

[15] = system: Saccharomyces cerevisiae BY4741 SeMeCo community; assay: z-score of subpopulation abundance vs DMSO median, subpopulation auxotrophic for UM; higher = larger share of this subpopulation than in DMSO controls; conditions: 10 µM; 24 h; SM minimal medium; subpopulation (auxotrophy): UM
Summary of the method: as §1

## C[C@@H]1NC(=O)[C@@H](N)CNC(=O)[C@H](C2CCNC(=N)N2)NC(=O)/C(=C/NC(N)=O)NC(=O)[C@H](CNC(=O)CC(N)CCCN)NC1=O.N=C1NCC[C@H]([C@@H]2NC(=O)/C(=C/NC(N)=O)NC(=O)[C@H](CNC(=O)C[C@@H](N)CCCN)NC(=O)[C@H](CO)NC(=O)[C@@H](N)CNC2=O)N1 [Capreomycin Sulfate]
[1]
  mean cell size: 12.1 ± 0.22

## COc1ccc([C@H]2CNC(=O)C2)cc1OC1CCCC1 [S- (+)-Rolipram]
[1]
  mean cell size: 12.43 ± 0.11

## CC(C)CCCCC(=O)N[C@@H](CCN)C(=O)N[C@H](C(=O)N[C@@H](CCN)C(=O)N[C@H]1CCNC(=O)[C@H]([C@@H](C)O)NC(=O)[C@H](CCN)NC(=O)[C@H](CCN)NC(=O)[C@H](CC(C)C)NC(=O)[C@@H](Cc2ccccc2)NC(=O)[C@H](CCN)NC1=O)[C@@H](C)O [Polymyxin B sulphate]
[1]
  mean cell size: 11.1 ± 0.33

## C1N2CN3CN1CN(C2)C3 [Methenamine]
[1]
  mean cell size: 12.21 ± 0.073
[2]
  z-score of subpopulation abundance: 0.59
[3]
  z-score of subpopulation abundance: 0.28
[4]
  z-score of subpopulation abundance: -0.57
[5]
  z-score of subpopulation abundance: 0.49
[6]
  z-score of subpopulation abundance: 1.35
[7]
  z-score of subpopulation abundance: 0.2
[8]
  z-score of subpopulation abundance: -0.01
[9]
  z-score of subpopulation abundance: 0.4
[10]
  z-score of subpopulation abundance: 0.39
[11]
  z-score of subpopulation abundance: 0.29
[12]
  z-score of subpopulation abundance: -0.16

## CN1CC(=O)N2[C@H](c3ccc4c(c3)OCO4)c3[nH]c4ccccc4c3C[C@@H]2C1=O [Tadalafil]
[1]
  mean cell size: 12.3 ± 0.19
[13]
  z-score of prototroph abundance: -0.42
[14]
  z-score of subpopulation abundance: 1.85
[2]
  z-score of subpopulation abundance: -1.35
[3]
  z-score of subpopulation abundance: 0.35
[4]
  z-score of subpopulation abundance: 0.3
[5]
  z-score of subpopulation abundance: 3.43
[7]
  z-score of subpopulation abundance: -0.74
[15]
  z-score of subpopulation abundance: -0.26
[8]
  z-score of subpopulation abundance: 1.24
[9]
  z-score of subpopulation abundance: 1.64
[10]
  z-score of subpopulation abundance: 0.54
[11]
  z-score of subpopulation abundance: 1.95
[12]
  z-score of subpopulation abundance: 1.5

## CC(=O)O[C@H]1C[C@@]2(C)[C@@H](C[C@@H](O)[C@H]3[C@@]4(C)CC[C@@H](O)[C@@H](C)[C@@H]4CC[C@@]32C)/C1=C(\CCC=C(C)C)C(=O)O [Fusidine]
[1]
  mean cell size: 12.41 ± 0.032

## CN[C@H](CC(C)C)C(=O)N[C@H]1C(=O)N[C@@H](CC(N)=O)C(=O)N[C@H]2C(=O)N[C@H]3C(=O)N[C@H](C(=O)N[C@H](C(=O)O)c4cc(O)cc(O)c4-c4cc3ccc4O)[C@H](O)c3ccc(c(Cl)c3)Oc3cc2cc(c3O[C@@H]2O[C@H](CO)[C@@H](O)[C@H](O)[C@H]2O[C@H]2C[C@](C)(N)[C@H](O)[C@H](C)O2)Oc2ccc(cc2Cl)[C@H]1O [Vancomycin]
[1]
  mean cell size: 12.3 ± 0.13
[13]
  z-score of prototroph abundance: 0.81
[14]
  z-score of subpopulation abundance: -0.12
[2]
  z-score of subpopulation abundance: -0.09
[3]
  z-score of subpopulation abundance: -0.2
[4]
  z-score of subpopulation abundance: 0.08
[5]
  z-score of subpopulation abundance: -0.43
[6]
  z-score of subpopulation abundance: -0.74
[7]
  z-score of subpopulation abundance: -0.91
[15]
  z-score of subpopulation abundance: -0.16
[8]
  z-score of subpopulation abundance: -0.12
[9]
  z-score of subpopulation abundance: -0.2
[10]
  z-score of subpopulation abundance: -0.71
[11]
  z-score of subpopulation abundance: -0.78
[12]
  z-score of subpopulation abundance: -0.03

## CC[C@H]1OC(=O)[C@H](C)[C@@H](O[C@H]2C[C@@](C)(OC)[C@@H](O)[C@H](C)O2)[C@H](C)[C@@H](O[C@@H]2O[C@H](C)C[C@H](N(C)C)[C@H]2O)[C@](C)(O)C[C@@H](C)C(=O)[C@H](C)[C@@H](O)[C@]1(C)O [Erythromycin thiocyanate]
[1]
  mean cell size: 12.1 ± 0.14
[13]
  z-score of prototroph abundance: 0.64
[14]
  z-score of subpopulation abundance: -0.64
[2]
  z-score of subpopulation abundance: 0.41
[3]
  z-score of subpopulation abundance: -1.72
[4]
  z-score of subpopulation abundance: -0.22
[5]
  z-score of subpopulation abundance: 0.36
[6]
  z-score of subpopulation abundance: 0.23
[7]
  z-score of subpopulation abundance: -0.7
[15]
  z-score of subpopulation abundance: 0.06
[8]
  z-score of subpopulation abundance: -0.71
[10]
  z-score of subpopulation abundance: -0.41
[12]
  z-score of subpopulation abundance: 0

## NS(=O)(=O)c1cc(C(=O)O)c(NCc2ccco2)cc1Cl [Furosemide]
[1]
  mean cell size: 12.5 ± 0.21

## O=S(=O)(O)CCCCOC[C@H]1O[C@@H]2O[C@H]3[C@H](O)[C@@H](O)[C@@H](O[C@H]4[C@H](O)[C@@H](O)[C@@H](O[C@H]5[C@H](O)[C@@H](O)[C@@H](O[C@H]6[C@H](O)[C@@H](O)[C@@H](O[C@H]7[C@H](O)[C@@H](O)[C@@H](O[C@H]8[C@H](O)[C@@H](O)[C@@H](O[C@H]1[C@H](O)[C@H]2O)O[C@@H]8CO)O[C@@H]7COCCCCS(=O)(=O)O)O[C@@H]6COCCCCS(=O)(=O)O)O[C@@H]5COCCCCS(=O)(=O)O)O[C@@H]4COCCCCS(=O)(=O)O)O[C@@H]3COCCCCS(=O)(=O)O
[1]
  mean cell size: 12.1 ± 0.26

## Clc1ccc(COC(Cn2ccnc2)c2ccc(Cl)cc2Cl)cc1 (stereo not given) [Econazole]
[13]
  z-score of prototroph abundance: -7.96
[14]
  z-score of subpopulation abundance: -1.62
[2]
  z-score of subpopulation abundance: 0.12
[3]
  z-score of subpopulation abundance: 20.3
[4]
  z-score of subpopulation abundance: -0.93
[5]
  z-score of subpopulation abundance: -1.56
[7]
  z-score of subpopulation abundance: 5.61
[15]
  z-score of subpopulation abundance: 9.39
[8]
  z-score of subpopulation abundance: 12.8
[9]
  z-score of subpopulation abundance: 17.3
[10]
  z-score of subpopulation abundance: 4.19
[11]
  z-score of subpopulation abundance: 3.58
[12]
  z-score of subpopulation abundance: 17.3

## CNS(=O)(=O)Cc1ccc2[nH]cc(CCN(C)C)c2c1 [Sumatriptan Succinate]
[1]
  mean cell size: 12.34 ± 0.1

## CO[C@@H]1[C@@H](O[C@@H]2O[C@H](C)[C@@H](O[C@H]3C[C@@](C)(O)[C@@H](OC(=O)CC(C)C)[C@H](C)O3)[C@H](N(C)C)[C@H]2O)[C@@H](CC=O)C[C@@H](C)[C@@H](O)/C=C/C=C/C[C@@H](C)OC(=O)C[C@H]1O [Kitasamycin]
[1]
  mean cell size: 12.32 ± 0.037
